Experimental data: publication PMC12431657, “Discovery and mechanistic insights of dibenzoylmethane as a broad spectrum inhibitor of coronavirus” (PLOS Pathogens, 2025)
Counter-ions that a name gives are not always drawn. Like-named read-outs stand apart in the source and are kept apart here. The campaign covered roughly 3,300 compounds. About 95 (3%) showed an effect of 50% or more. The sample as a whole holds a higher share of strong results than the screen did.

Test system: HCoV-229E
Set-up: species or system Huh-7; HTS, protection from HCoV-229E induced cell death, luminescent cell viability (CellCounting-Lite 2.0), inhibition rate
Conditions: 24 h post infection, 1 h compound pre-incubation, 10 µM, inhibitor

Structure (SMILES) | 229E Inhibition rate [%] | 229E Inhibition rate (229E Inhibition rate, 24 h) [%]
C/C(=C\CC[C@@H](C)[C@H]1CC[C@@]2(C)C3=CC[C@H]4C(C)(C)[C@@H](O)CC[C@]4(C)C3=CC[C@]12C)CO [Ganoderol B] | 7.7 | –
C=C(CC[C@@H](C(=O)O)[C@H]1[C@H](O)C[C@@]2(C)C3=CC[C@H]4C(C)(C)[C@@H](O)CC[C@]4(C)C3=CC[C@]12C)C(C)C [Dehydrotumulosic acid] | 8.5 | –
CC1(C)O[C@H]2CC(=O)OC[C@]23[C@H]2CC[C@@]4(C)[C@H](c5ccoc5)OC(=O)[C@H]5O[C@]54[C@]2(C)[C@@H](O)C(=O)[C@@H]13 [Rutaevin] | 0 | –
COc1cc(O)cc(OC)c1 [3,5-Dimethoxyphenol] | 32.7 | –
COc1cc(OC)cc(OC)c1 [1,3,5-Trimethoxybenzene] | 55.2 | –
COc1ccc(OC)cc1 [1,4-Dimethoxybenzene] | 21 | –
O=C1N[C@@H](Cc2ccccc2)C(=O)N2CCC[C@@H]12 [Cyclo(L-Phe-L-Pro)] | 11.1 | –
CCCCCCCCCCCCCCCc1cc(O)cc(O)c1 [5-Pentadecylresorcinol] | 51.7 | –
Oc1ccc(CCc2cc(O)cc(O)c2)cc1 [Dihydroresveratrol] | 10.7 | –
CCCCCCCCCCCC1=C(O)C(=O)C=C(O)C1=O [Embelin] | 12.3 | –
O=c1c(O)c(-c2ccc(O)cc2)oc2c(O)c(O)cc(O)c12 [Herbacetin] | 0 | –
O=C1CCC[C@@H]2[C@H]3CCCN4CCC[C@@H](CN12)[C@H]34 [Allomatrine] | 8.4 | –
COC[C@@H]1Cc2cc(OC)c3c(c2[C@H](c2ccc(OC)c(OC)c2)[C@H]1COC)OCO3 [Hypophyllanthin] | 24.8 | –
C=C1C(=O)O[C@H]2C[C@@H](C)[C@@H]3CCC(=O)[C@@]3(C)[C@@H](OC(C)=O)[C@H]12 [Ergolide] | 57.9 | –
C=C1C(=O)O[C@H]2C[C@@H](C)[C@@H]3C=CC(=O)[C@@]3(C)[C@@H](OC(C)=O)[C@H]12 [Bigelovin] | 4.5 | –
C=C1C(=O)O[C@H]2C[C@@H](C)[C@@H]3[C@@H](OC(C)=O)C[C@H](O)[C@@]3(C)[C@@H](OC(C)=O)[C@H]12 [Britannin] | 3 | –
CC1(C)O[C@H]2CC(=O)OC[C@@]23[C@H]1CC(=O)[C@@]1(C)C2=CC(=O)O[C@@H](c4ccoc4)[C@]2(C)CC[C@@H]13 [Deoxylimonin] | 9.8 | –
CC(=O)O[C@@]12CO[C@@H]1C[C@@H](O)[C@@]1(C)C(=O)[C@H](O)C3=C(C)[C@@H](OC(=O)[C@H](O)[C@@H](NC(=O)c4ccccc4)c4ccccc4)C[C@@](O)([C@@H](OC(=O)c4ccccc4)[C@H]21)C3(C)C [7-Epi 10-desacetyl paclitaxel] | 21.4 | –
O=C(N[C@H](COC(=O)[C@H](Cc1ccccc1)NC(=O)c1ccccc1)Cc1ccccc1)c1ccccc1 [Asperphenamate] | 18 | –
CCCCCCCC/C=C\CCCCCCCC(=O)O [Oleic acid] | – | 9.2

Structure (SMILES) | 229E Inhibition rate [%] | 229E Inhibition rate (229E Inhibition rate, 24 h) [%]
CCCCC/C=C\C/C=C\CCCCCCCC(=O)NCc1ccccc1 [N-Benzyllinoleamide] | 24.5 | –
CCCCCC/C=C\CCCC(=O)O [cis-5-Dodecenoic acid] | 63.5 | –
CCCCCCCCCCCCCCCCCC(=O)NCc1ccccc1 [N-Benzyloctadecanamide] | 46.3 | –
CCCCCCCC/C=C\CCCCCCCC(=O)NCc1ccccc1 [N-Benzyloleamide] | 52.8 | –
CCCCCCCCCCC/C=C\CCCCC(=O)O [Petroselinic acid] | 0 | –
Nc1nc(=O)n([C@H]2C[C@H](O)[C@@H](CO)O2)cc1CO [5-Hydroxymethyl-2’-deoxycytidine] | 0 | –
OC[C@H]1OC(O)[C@H](O)[C@H](O)[C@@H]1O (stereo partly drawn) [D-Allose] | 0 | –
C=C(C)[C@@H]1CC[C@]2(COC(C)=O)CC[C@]3(C)[C@H](CC[C@@H]4[C@@]5(C)CC[C@H](OC(C)=O)C(C)(C)[C@@H]5CC[C@]43C)[C@@H]12 [Betulin diacetate] | 4.9 | –
O=c1ccc2cc3ccoc3c(O)c2o1 [Xanthotoxol] | 35.1 | –
CC(=O)O[C@@H](CC=C(C)C)C1=CC(=O)c2c(O)ccc(O)c2C1=O [Acetylalkannin] | 10.1 | –
CC(C)=CC[C@H](OC(=O)C=C(C)C)C1=CC(=O)c2c(O)ccc(O)c2C1=O [β,β-Dimethylacrylalkannin] | 17.4 | –
CC(C)=CC[C@@H](OC(=O)C=C(C)C)C1=CC(=O)c2c(O)ccc(O)c2C1=O [β,β-Dimethylacrylshikonin] | 50.2 | –
C[n+]1cccc(C(=O)[O-])c1 [Trigonelline] | – | 7.5
O=c1cc(-c2ccccc2)oc2cc(O[C@@H]3O[C@H](CO)[C@@H](O)[C@H](O)[C@H]3O)c(O)c(O)c12 [Oroxin A] | 34.7 | –
CC(=O)c1ccc[nH]1 [2-Acetylpyrrole] | 51.6 | –
O=C(O)c1ccc[nH]1 [Pyrrole-2-carboxylic acid] | 6.8 | –
CC(=O)c1ccccc1 [Acetophenone] | 31.9 | –
CCCCCCCCC1=C(CCCCCCCC(=O)O)C1 [Sterculic acid] | 20 | –
CC(=O)NCCCCCN [N-(5-Aminopentyl)acetamide] | 61.9 | –
CC(=O)NCCCCN [N-Acetylputrescine hydrochloride] | 17.4 | –

Structure (SMILES) | 229E Inhibition rate [%] | 229E Inhibition rate (229E Inhibition rate, 24 h) [%]
CC(=O)NCCCCNCCCN [N8-Acetylspermidine dihydrochloride] | 37.4 | –
C[C@@]1(C(=O)O)CC[C@]2(C)CC[C@]3(C)C4=CC(=O)c5c(cc(O)c(O)c5C=O)[C@]4(C)CC[C@@]3(C)[C@@H]2C1 [Demethylzeylasteral] | 6.3 | –
CCCCCCC/C=C/C(=O)CCc1ccc(O)c(OC)c1 [[8]-Shogaol] | 39.3 | –
C/C=C1/CN2[C@@H]3C[C@@]45c6ccccc6N[C@]4(O3)[C@@H]2C[C@@H]1[C@H]5C(=O)OC [Picrinine] | 51.7 | –
C/C=C1/CN2[C@H]3Cc4c([nH]c5ccccc45)[C@]2(O)C[C@@H]1[C@@]3(CO)C(=O)OC [16-Epivoacarpine] | 7.1 | –
C/C=C1/CN2CCc3c([nH]c4ccccc34)[C@@H]2C[C@@H]1/C(=C/OC)C(=O)OC [Geissoschizine methyl ether] | 0 | –
O=C(O)CNC(=O)/C=C/c1ccccc1 [Cinnamoylglycine] | 41.7 | –
O=C(O)C[C@@](O)(C(=O)O)[C@H](O)C(=O)O [(-)-Hydroxycitric acid] | 12.3 | –
CC(C)=C/C=C1\O[C@@H]2CC(C)=CC(=O)[C@@H]2[C@]1(C)O [Bisabolangelone] | 30 | –
O=Cc1ccc(O)cc1 [p-Hydroxybenzaldehyde] | 10.9 | –
CC(C)=CCC[C@](C)(O[C@@H]1O[C@H](CO)[C@@H](O)[C@H](O)[C@H]1O)[C@H]1CC[C@]2(C)[C@@H]1[C@H](O)C[C@@H]1[C@@]3(C)C[C@@H](O)[C@H](O[C@@H]4O[C@H](CO)[C@@H](O)[C@H](O)[C@H]4O[C@@H]4O[C@H](CO)[C@@H](O)[C@H](O)[C@H]4O)C(C)(C)[C@@H]3CC[C@]12C [Gypenoside XLVI] | 10.6 | –
CC(C)=CCC[C@](C)(O)[C@H]1CC[C@]2(C)[C@@H]1[C@H](O)C[C@@H]1[C@@]3(C)C[C@@H](O)[C@H](O[C@@H]4O[C@H](CO)[C@@H](O)[C@H](O)[C@H]4O[C@@H]4O[C@H](CO)[C@@H](O)[C@H](O)[C@H]4O)C(C)(C)[C@@H]3CC[C@]12C [Gypenoside L] | 61.5 | –
CC(C)=CCC[C@@](C)(O)[C@H]1CC[C@]2(C)[C@@H]1[C@H](O)C[C@@H]1[C@@]3(C)CC[C@H](O)C(C)(C)[C@@H]3[C@@H](O[C@@H]3O[C@H](CO)[C@@H](O)[C@H](O)[C@H]3O[C@@H]3O[C@@H](C)[C@H](O)[C@@H](O)[C@H]3O)C[C@]12C [20(R)-Ginsenoside Rg2] | 5.2 | –
CC(C)=CCC[C@](C)(O)[C@H]1CC[C@]2(C)[C@@H]1[C@H](O)C[C@@H]1[C@@]3(C)CC[C@H](O)C(C)(C)[C@@H]3[C@@H](O[C@@H]3O[C@H](CO)[C@@H](O)[C@H](O)[C@H]3O[C@@H]3O[C@@H](C)[C@H](O)[C@@H](O)[C@H]3O)C[C@]12C [Ginsenoside Rg2] | 54.2 | –
CC(C)=CCC[C@@](C)(O)[C@H]1CC[C@]2(C)[C@@H]1[C@H](O)C[C@@H]1[C@@]3(C)C[C@@H](O)[C@H](O[C@@H]4O[C@H](CO)[C@@H](O)[C@H](O)[C@H]4O[C@@H]4O[C@H](CO)[C@@H](O)[C@H](O)[C@H]4O)C(C)(C)[C@@H]3CC[C@]12C [Gypenoside LI] | 0 | –
CC(C)=CCC[C@](C)(O)[C@H]1CC[C@]2(C)[C@@H]1[C@H](O)C[C@@H]1[C@@]3(C)CC[C@H](O)C(C)(C)[C@@H]3[C@@H](O[C@@H]3O[C@H](CO)[C@@H](O)[C@H](O)[C@H]3O[C@@H]3O[C@H](CO)[C@@H](O)[C@H](O)[C@H]3O)C[C@]12C [Ginsenoside Rf] | 28.3 | –
COc1ccc([C@H]2OC[C@H]3[C@@H]2CO[C@H]3c2ccc(O[C@@H]3O[C@H](CO)[C@@H](O)[C@H](O)[C@H]3O)c(OC)c2)cc1OC [Phillyrin] | 0 | –
COc1cc(C2Oc3ccc([C@H]4Oc5cc(O)cc(O)c5C(=O)[C@@H]4O)cc3OC2CO)ccc1O (stereo partly drawn) [Isosilybin] | 0 | –
COc1cc(C2Oc3cc([C@H]4Oc5cc(O)cc(O)c5C(=O)[C@@H]4O)ccc3OC2CO)ccc1O (stereo partly drawn) [Silybin] | 13 | –
COc1cc([C@@H]2[C@H]3CO[C@@]4(O)C(=O)[C@@H]2C=C([C@H]2Oc5cc(O)cc(O)c5C(=O)[C@@H]2O)[C@@H]34)ccc1O [Silydianin] | 51.4 | –
